From PubChem BioAssay AID1942 (Johns Hopkins Ion Channel Center, 2009) come the findings set out here.

Structures are written as SMILES. About 580 (24%) of roughly 2,400 compounds were called active. The list is a sample of the results. Values without a mark were called inactive.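 How the source made its calls: active means activity change at or above the mean plus 3 SD of buffer wells without dofetilide, per plate; inactive means the rest.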

In this assay the target is Potassium voltage-gated channel subfamily KQT member 2 (Rattus norvegicus) (UniProt O88943). The assay can be described thus: rat KCNQ2 channel activation by compounds alone, confirmation, counter-screen for hERG block protector project, cell-based, CHO, FluxOR thallium flux (AID 1942).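 Further: normalized value minus buffer-control mean plus three SD of buffer wells.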 Particulars: CHO-KCNQ2 cells, FluxOR thallium flux fluorescence; at 10 µM; active compounds read high.
Sequence of Potassium voltage-gated channel subfamily KQT member 2 (Rattus norvegicus) (O88943 whole entry, looked up): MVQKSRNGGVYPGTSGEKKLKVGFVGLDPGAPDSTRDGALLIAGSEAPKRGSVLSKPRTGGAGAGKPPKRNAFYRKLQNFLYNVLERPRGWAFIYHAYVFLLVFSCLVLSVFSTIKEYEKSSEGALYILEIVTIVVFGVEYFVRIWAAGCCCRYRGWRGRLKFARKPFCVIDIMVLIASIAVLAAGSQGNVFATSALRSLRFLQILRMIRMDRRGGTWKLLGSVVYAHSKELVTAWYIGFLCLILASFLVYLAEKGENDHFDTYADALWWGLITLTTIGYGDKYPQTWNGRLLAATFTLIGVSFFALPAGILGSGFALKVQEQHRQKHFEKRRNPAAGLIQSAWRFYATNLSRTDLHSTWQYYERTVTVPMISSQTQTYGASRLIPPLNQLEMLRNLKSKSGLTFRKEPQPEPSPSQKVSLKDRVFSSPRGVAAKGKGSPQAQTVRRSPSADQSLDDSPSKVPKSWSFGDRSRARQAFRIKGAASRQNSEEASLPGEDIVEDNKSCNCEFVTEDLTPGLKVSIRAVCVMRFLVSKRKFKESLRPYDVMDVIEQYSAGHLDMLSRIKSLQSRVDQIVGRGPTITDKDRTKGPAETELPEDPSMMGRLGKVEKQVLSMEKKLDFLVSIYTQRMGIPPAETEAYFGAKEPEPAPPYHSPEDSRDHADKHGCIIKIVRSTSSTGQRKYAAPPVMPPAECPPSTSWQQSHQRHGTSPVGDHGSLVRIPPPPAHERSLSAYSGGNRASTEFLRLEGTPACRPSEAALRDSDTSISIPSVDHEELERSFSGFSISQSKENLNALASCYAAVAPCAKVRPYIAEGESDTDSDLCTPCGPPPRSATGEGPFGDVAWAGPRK
`Cc1cc(Cl)ccc1OC(C)C(=O)NCCc1ccc2c(c1)OCCO2` (stereo not drawn): the activity change, less the hit threshold was -30.8%. Then `O=C1NCC(=O)N2C(c3ccccc3)c3[nH]c4ccccc4c3C[C@@H]12` (stereo partly drawn), with -11.9%; and `CCOC(=O)N/N=C\c1ccc(-c2cc(Cl)ccc2Cl)o1`, with -17.6%. With `O=C(NC(=S)N1CCCc2ccccc21)c1ccc(Br)cc1` the figure was 18.2% (active). In the case of `COC(=O)c1c(NS(=O)(=O)c2ccc3ccccc3c2)sc2c1CCCC2`, the activity change, less the hit threshold was -15.5%.

Turning to `Cc1cc(C(F)(F)F)n(-c2ccc(N)cc2)n1`, the activity change, less the hit threshold is -13.2%. Then `Cc1[nH]c(=S)c(C#N)c(C)c1Cc1ccc(Cl)cc1Cl`, with -7.1%; and `S=c1[nH]nc(Cc2ccc(Br)cc2)n1/N=C/c1ccc(Cl)cc1`, with -13.3%; and `CC1CCN(S(=O)(=O)c2ccc3nc(N4CCN(c5ccccc5)CC4)ccc3c2)CC1`, with -25.2%.

Consider `CCCCN1C(=O)/C(=C2/Sc3ccc(Cl)cc3N2CC)SC1=S`, for which the activity change, less the hit threshold was -27.6%.

Consider `O=C(NC1CCCC1)C(c1ccncc1)N(Cc1ccccc1F)C(=O)c1csnn1` (stereo not drawn), for which the activity change, less the hit threshold was -8.5%.

`O=C(Nc1nc(-c2ccccc2)c(-c2ccccc2)o1)c1ccc(F)cc1`: the activity change, less the hit threshold was 9% (active).

On to `O=C(NC(=S)N1CCc2ccccc21)c1ccccc1`, for which the activity change, less the hit threshold was 38.5% (active). With `Cn1cc(/C=C2\SC(=O)NC2=S)c2ccccc21` the figure was -17.7%. With `COc1cccc(C(=O)NNC(=O)C(=O)Nc2ccc(C)cc2)c1` the figure was 78.3% (active); with `CCOCCCn1c(=S)[nH]c2cc(C(=O)NCCOC)ccc2c1=O`, -10.4%. Turning to `O=c1c(O)c(-c2cccs2)oc2ccc(Cl)cc12`, the activity change, less the hit threshold was 111% (active).

Consider `CCn1nnnc1SCC(=O)N1c2ccccc2Sc2ccccc21`, for which the activity change, less the hit threshold is -16.2%. As to `Nc1cc(N)nc(SCc2cc(=O)oc3cc4c(cc23)CCC4)n1`, the activity change, less the hit threshold is -20.8%. Regarding `Cc1[nH]n2c(=O)cc(C(C)(C)C)nc2c1-c1ccccc1`, the activity change, less the hit threshold is 14.6% (active). Take `COC(=O)CSc1nc(N2CCCCC2)c2c(c1C#N)CCCC2`: the activity change, less the hit threshold was -6.4%. As to `CCn1c(=S)[nH]c2sc3c(c2c1=O)CCCC3`, the activity change, less the hit threshold was 49.6% (active).

In the case of `Cc1cccc(OCC(=O)NCc2nc(-c3ccccc3)no2)c1`, the activity change, less the hit threshold is -17.2%. As for `COC(=O)c1ccnc(/C=N/O)c1`, the activity change, less the hit threshold is -13%.

For `COc1ccc(C(=O)NC(=S)N(C)C2CCCCC2)cc1Br`, the activity change, less the hit threshold is 0.5% (active). In the case of `O=C(COc1ccc2ccccc2c1)NNC(=O)C(=O)Nc1ccccc1`, the activity change, less the hit threshold is 47.2% (active).

For the compound `CCCn1c(O)c(N=NC(=O)c2ccco2)c2ccccc21`, the activity change, less the hit threshold is 86.7% (active).

As to `Cc1ccc(-c2csc3nc[nH]c(=S)c23)cc1`, the activity change, less the hit threshold was 41% (active). With `CS(=O)(=O)N1CCN(c2ccccc2NC(=O)Nc2cccc(Cl)c2)CC1` the figure was -24.2%. Then `Cc1cc(OCCN2CCCCCC2)ccc1[N+](=O)[O-]`, with -19.9%. With `CCCOc1ccc(-c2c(C(=O)N/N=C/c3ccccc3OCC)nnn2-c2nonc2N)cc1` the figure was -19.7%; with `Cc1c(C)c2ccc(OCC(=O)N[C@@H](Cc3ccccc3)C(=O)O)cc2oc1=O`, -10%. In the case of `COC(=O)c1cccc(/C=N/NC(N)=S)c1O`, the activity change, less the hit threshold is -2.4%. Then `O=C(COC(=O)c1cnccn1)c1ccc(Cl)cc1`, with -17%; and `Cc1cc(C)cc(NC(=O)N2CCCC2C(=O)Nc2ccc(-n3cnnn3)c(C)c2)c1` (stereo not drawn), with -19%; and `COc1cc(S(=O)(=O)Nc2c(C)cc(C)cc2C)ccc1Cl`, with -20.6%. Consider `CC(=O)N1C(=O)/C(=C2\SC(=S)N(NC(=O)c3ccc(O)cc3)C2=O)c2ccccc21`, for which the activity change, less the hit threshold was -12.5%. As to `CCN(CC)CCCNC(=O)c1cn(-c2cccc(OC)c2)c(=O)c2ccccc12`, the activity change, less the hit threshold was -18.5%. As to `O=C(O)CSCc1c(F)cccc1Cl`, the activity change, less the hit threshold was -31.3%. Turning to `COc1ccc(NC(=O)CNC(=O)c2cccs2)cc1Cl`, the activity change, less the hit threshold was -13.7%. With `Cc1ccc(/C=N/NC(=O)c2cc3ccccc3cc2O)o1` the figure was 77.9% (active); with `O=c1[nH]c2ccccc2nc1C(F)(F)C(F)F`, -16.2%; with `CCc1ccc2nc(NC(=O)c3cc(C)on3)sc2c1`, -6.5%. On to `COc1ccc(NC(=O)c2onc(C)c2Cl)cc1`, for which the activity change, less the hit threshold is -22.4%. Then `Cc1ccc2nc(-c3ccncc3)cc(C(=O)Nc3ccc4c(c3)OCCO4)c2c1`, with -19.5%; and `Cc1cccc(-n2cc(-c3ccccc3)[nH]c2=S)c1`, with -16.2%; and `O=[N+]([O-])c1ccc(Cl)c(/C=N/Nc2nc(N3CCOCC3)nc(N3CCOCC3)n2)c1`, with -7.2%. Take `Cc1ccc(O)c(C(=O)CC(=O)c2ccc(Cl)cc2)c1`: the activity change, less the hit threshold was -16.6%. In the case of `CCn1cc(CCC(=O)NCc2cccc(OC)c2OC)c2ccccc21`, the activity change, less the hit threshold is -13%. Turning to `CC(=O)NCCc1nc2cc(NC(=O)c3ccc(Cl)cc3)ccc2n1C`, the activity change, less the hit threshold was -14.1%. Then `CN(C)NC(=O)C(NC(=O)c1ccc(N)cc1)C12CC3CC(CC(C3)C1)C2` (stereo not drawn), with -13.9%; and `CCn1c(O)c(N=NC2=NC(=O)CS2)c2cc(C)ccc21`, with -10.5%; and `CC1=C(C#N)C(Nc2cc(C)ccn2)(C(F)(F)F)C(=O)N1` (stereo not drawn), with -18.4%. `CCOc1cc(NC(=S)N2CCC(C(N)=O)CC2)c(C(=O)OC)cc1OCC`: the activity change, less the hit threshold was -11.5%. With `Cc1nc2n(n1)CC(O)CS2` (stereo not drawn), the activity change, less the hit threshold is -16.3%. As to `COC(=O)Cc1[nH]n(-c2nc3ccccc3s2)c(=O)c1C(C)=Nc1ccc(C)cc1`, the activity change, less the hit threshold is -15.8%. With `Cn1sc(NC(=O)c2cccc(Cl)c2)nc1=O`, the activity change, less the hit threshold is -5.4%. Take `Nc1nc2c(s1)CCc1c-2cnn1-c1ccccc1`: the activity change, less the hit threshold was -29.6%. Take `CC(C)CC(=O)Nc1ccc2c3c(cccc13)CC2`: the activity change, less the hit threshold was 44.7% (active).

`COc1ccc(NC(=O)C2CC3CCC2C3)c(OC)c1` (stereo not drawn): the activity change, less the hit threshold was 15.8% (active).

In the case of `COCCNC(=O)C(c1ccncc1)N(C(=O)Cn1nnc2ccccc21)c1ccc(OC)cc1` (stereo not drawn), the activity change, less the hit threshold is -20.7%.

In the case of `C/C(=N\NC(=O)c1ccc(NS(=O)(=O)c2cccs2)cc1)c1ccc2c(c1)OCO2`, the activity change, less the hit threshold is -25.3%.

Turning to `O=C(COc1coc(CN2CCc3ccccc3C2)cc1=O)Nc1cccc(Cl)c1`, the activity change, less the hit threshold is -26%. In the case of `CCCOc1ccc(OC(=O)c2ccc(Br)o2)cc1`, the activity change, less the hit threshold is 6.3% (active).

As for `O=C(NNC(=O)C12CC3CC(CC(O)(C3)C1)C2)c1ccccc1O`, the activity change, less the hit threshold is -1.7%. As for `CCn1c(=O)c(-[n+]2ccccc2)c(O)c2ccccc21`, the activity change, less the hit threshold was -27.1%. `CC(=O)c1c(N)[nH]c(-c2ccccc2)nc1=S`: the activity change, less the hit threshold is -0.2%. For `CC1CCCN(C(=O)COC(=O)c2cc(-c3cccs3)nn2-c2ccccc2)C1` (stereo not drawn), the activity change, less the hit threshold was -25.5%.

On to `COc1ccccc1CNC(=O)CCCC(=O)n1ncc2cc(C)ccc21`, for which the activity change, less the hit threshold is -14.9%.

Take `CCCN(CCC)C(=S)NC(=O)c1ccc(-c2ccccc2)cc1`: the activity change, less the hit threshold is 91.4% (active). Take `CC1Cc2ccccc2N1C(=S)NC(=O)C1(C)CC1(Cl)Cl` (stereo not drawn): the activity change, less the hit threshold was 38.1% (active).

As for `CCOc1ccc(S(=O)(=O)Nc2nc3ccccc3nc2-n2ccc(=NC(=O)c3cccs3)cc2)cc1`, the activity change, less the hit threshold was -21.1%. With `CC(NC(=O)CCCn1cc([N+](=O)[O-])cn1)c1ccccc1` (stereo not drawn), the activity change, less the hit threshold is -27%. Regarding `CN(C)CCNc1ncnc2c1sc1nc(N3CCCC3)c3c(c12)CC(C)(C)OC3`, the activity change, less the hit threshold is -13.1%. As to `COc1cccc(OC)c1C(=O)NC(=S)N1CCN(c2ccc(C(F)(F)F)cc2[N+](=O)[O-])CC1`, the activity change, less the hit threshold was -33.8%. As to `Cc1ccc2nsnc2c1S(=O)(=O)Nc1cccc2nsnc12`, the activity change, less the hit threshold was 3.5% (active). In the case of `Nc1ncnc(Oc2cccc3cccnc23)c1[N+](=O)[O-]`, the activity change, less the hit threshold is -25.4%. `CCOc1ccc(NC(=O)c2ccc3c(c2)CCN3S(C)(=O)=O)cc1`: the activity change, less the hit threshold was -27.8%. For the compound `CCc1cc2c(=O)n(CCC(C)C)c(=S)[nH]c2s1`, the activity change, less the hit threshold is 54% (active).

Turning to `CC(C)CC1C(C#N)=C(N)Oc2n[nH]c(-c3cccs3)c21` (stereo not drawn), the activity change, less the hit threshold was -12.4%. With `Cn1c2ccccc2c(=O)c2c(=O)n(Cc3ccco3)c(-c3ccc(Cl)cc3Cl)nc21` the figure was -29.7%; with `CCOC(=O)c1ccc(NC(=O)Cn2nnc(-c3ccccc3)n2)cc1`, -26.4%. For the compound `Cc1ccc(NC(=O)c2noc3c2CCC3)cc1C`, the activity change, less the hit threshold is -19.4%. In the case of `O=S(=O)(c1ccc(F)cc1)N1CCN(c2ccc(F)cc2)CC1`, the activity change, less the hit threshold was -13.8%. Consider `CCCCSc1nnc(CCC)n1N`, for which the activity change, less the hit threshold is -8.4%. As to `Cc1ccc(-n2c(=O)c3cc4c(=O)n(-c5ccc(C)c(C)c5)c(=O)c4c(C(=O)c4ccc(C(=O)O)cc4)c3c2=O)cc1C`, the activity change, less the hit threshold is -9.5%. Regarding `CCC(=O)N1CCN(c2nc(CC)nc3sc4c(c23)CCCC4)CC1`, the activity change, less the hit threshold was -43.7%. Turning to `S=c1[nH]cnc2scc(-c3ccc(Br)cc3)c12`, the activity change, less the hit threshold is 4.9% (active). On to `CCN(CC)C(=S)NC(=O)c1ccc(OC)c(Br)c1`, for which the activity change, less the hit threshold was -11%. As to `CCn1c(SC(C)C(=O)O)nc2sc3c(c2c1=O)CCC3` (stereo not drawn), the activity change, less the hit threshold was 25.4% (active).

As for `CC1=NN(C(=O)c2cc(C)nn2C)C(O)(C(F)(F)F)C1` (stereo not drawn), the activity change, less the hit threshold is -11.2%. Take `O=C(/C=C/c1ccccc1)CC(=O)c1ccccc1O`: the activity change, less the hit threshold was -15.2%. As for `O=C(CNC1CCCCCC1)Nc1ccccc1N1CCOCC1`, the activity change, less the hit threshold is -21.6%. With `Cc1ccc2[nH]c(=O)c(C(c3nnnn3C3CCCC3)N3CCCc4ccccc43)cc2c1` (stereo not drawn) the figure was 13.3% (active). Regarding `S=c1nc(C2CCCCC2)n(-c2ccccc2)[nH]1`, the activity change, less the hit threshold is 41.2% (active). For the compound `CC1(C)Cc2c(ccc3ccccc23)C2=C(C(=O)N3CCCC3)C(=O)C(=O)N21`, the activity change, less the hit threshold is -11.1%. As for `O=C(NC(=S)N1CCc2ccccc21)c1ccccc1Br`, the activity change, less the hit threshold is 105% (active). Then `O=C(NC(=S)Nc1ccccc1N1CCCC1)c1ccccc1Br`, with -29.8%.
